Our source for the growth values is PubChem BioAssay (NCI).

Where “and” joins values, the source holds several entries; their conditions need not be identical. Equal entries are not always repeated. The panel holds about 83,000 compounds, 20% with a hit somewhere; the sample as a whole holds those more often.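 Single-dose data. Exposure time 48 hours. Values below 10 considered active.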 Unmarked numbers belong to inactive results. Calls of active or inactive are those of the source.

Holding throughout (experiment): NCI-60 one-dose screen, 48 h (100 = growth as untreated, 0 = no growth, -100 = all killed)
Conditions in all cases: 10 µM unless noted

Test [1] deals with SK-MEL-2 melanoma.
Test [2] relates to EKVX NSCLC.
In test [3] the test system is SN12C renal.
The subject of test [4] is UO-31 renal.
For test [5], the system named is TK-10 renal.
The subject of test [6] is ACHN renal.
The subject of test [7] is CAKI-1 renal.
The test system of test [8] is A498 renal.
In test [9] the test system is HL-60(TB) leukemia.
Test [10] concerns CCRF-CEM leukemia.

For `CCCN1C(=O)NC(=O)C(CC)(N2C(=O)c3c(F)c(F)c(F)c(F)c3C2=O)C1=O` (stereo not given), the growth in test [1] is -65.2% (active); in [2] it was -44.4% (active); in [3] it was -72.7% (active); in test [4] it was -98.8% (active); in test [5], -76.4% (active); in test [6] it was -79.4% (active). Further, the growth is -89.9% (active) in test [7], -85.3% (active) in [8], -80.1% (active) in [9] and -56.7% (active) in [10].

Regarding `Cc1cc(N(CCCl)CCCl)ccc1/C=N\NC(=O)c1cccnc1`, the growth in [1] was 77.4% and 114%; in [2], 97.9% and 95.8%; in test [3], 67.8% and 75.5%; in test [4], 80.3% and 83.4%; in test [5], 89.2% and 103%; in test [6] it was 72.6% and 84%. Besides, the growth was 36.2% and 41.5% in test [7]; -85.4% (active) and -89.4% (active) in [8]; 60% in [9]; 60.2% and 62.1% in [10].

For `COC(=O)C1=CCCN(C)C1`, the growth in test [1] was 106% and 30.5%; in [2], 97.8% and 98.7%; in test [3] it was 107% and 105%; in [4], 80.4% and 94%; in [5], 106% and 103%; in test [6], 96.9%. Besides, the growth in [7] is 93.7% and 102%; in [8], 97.8% and 112%; in [9], 108% and 122%; in test [10] it was 102%.

Turning to `O=[N+]([O-])c1cc(Cl)c(Cl)c([N+](=O)[O-])c1Cl`, the growth in test [1] is 116%; in [2], 122%; in [3], 23.1%; in [4], 5.47% (active); in [5] it was 80.7%; in [6] it was -30.1% (active). For the same compound, the growth in test [7] was -71.5% (active); in [8], 108%; in test [9], 22.2%; in test [10], 15%.

Take `O=C=Nc1ccc(Br)cc1`: the growth in [1] was 109%; in [2], 102%; in test [3] it was 111%; in test [4], 102%; in [5], 109%; in test [6], 114%. For the same compound, the growth in test [7] was 104%; in test [8], 94.2%; in test [9] it was 96.4%; in test [10] it was 103%.

Consider `CO/N=C1\CC[C@]2(C)[C@H]3CC[C@]4(C)C(=O)CC[C@H]4[C@@H]3C[C@@H]3SC(N)=N[C@@]32C1`, for which the growth in test [1] is 96.5%; in test [2] it was 91.8%; in test [3], 107%; in test [4], 77.9%; in [5] it was 116%; in test [6], 100%. Besides, the growth in test [7] was 74.3%; in test [8] it was 98.9%; in test [9], 91.9%; in test [10], 98.7%.

On to `Cn1cc(-c2csc(-c3cn(CCCCN4CCOCC4)c4ccc(F)cc34)n2)c2cccnc21`, for which the growth in test [1] was 78.7%; in test [2], 72.7%; in test [3] it was 72.2%; in [4], 44.4%; in [5] it was 75.4%; in [6] it was 86.3%. Further, the growth is 76.1% in [7], 46.7% in test [8], 76.2% in test [9] and -59.6% (active) in test [10].

Consider `C/C(=N/OC(=O)N(C)C)c1ccc(Cl)c(Cl)c1`, for which the growth was 111% in [1]; 123% in test [2]; 95% in [3]; 94.7% in test [4]; 101% in test [5]; 112% in test [6]. Besides, the growth is 102% in [7], 99.6% in test [8], 112% in test [9] and 98.2% in [10].

For the compound `Cc1cc(N(CCCl)CCCl)ccc1C=Nc1ccc(-c2csc(-c3ccccc3)n2)cc1`, the growth in test [1] was 97.2%; in test [2] it was 111%; in test [3], 64.4%; in [4] it was 59.9%; in [5], 113%; in test [6] it was 80.5%. For the same compound, the growth in [7] is 32.7%; in test [8], 97.7%; in test [9], 49.1%; in test [10] it was 46.5%.

In the case of `C[C@]12CC[C@H]3[C@@H](C[C@@H]4SC(Nc5cccc(F)c5)=N[C@@]45CC(=O)CC[C@]35C)[C@@H]1CCC2=O`, the growth is 21.8% in test [1]; 46.4% in test [2]; 28.5% in test [3]; -26.9% (active) in [4]; 20.3% in test [5]; 1.56% (active) in test [6]. Moreover, the growth in test [7] was 50.5%; in test [8] it was 22.9%; in [9], 8.58% (active); in test [10], 4.95% (active).

For `CC12CCC3C4CCC(=O)C=C4CCC3C1CC1CC(=O)OC12` (stereo not given), the growth was 104% in test [1]; 110% in [2]; 93.8% in test [3]; 85.5% in test [4]; 89.8% in [5]; 103% in [6]. Moreover, the growth in test [7] is 102%; in test [8], 98.9%; in test [9], 105%; in test [10] it was 102%.
